In PubChem BioAssay AID624287 (National Center for Advancing Translational Sciences (NCATS), 2012) one finds Potency and activation (cAMP increase) data, which are given here for 60 compounds.

Each structure is given as a SMILES string. The campaign covered roughly 340,000 compounds. About 420 (0.12%) were called active. Inconclusive results (about 10%) are left out. Shown is part of a subset that was picked to be rich in actives. Where a call stands in place of a potency, no number is given. Values without a mark were called inactive. The call rests on the fitted dose curve; in most records, active means well fitted activation curve with a large enough effect; inconclusive means small, poorly fitted or top-dose-only effect, or another doubt; inactive means no such curve, though single readings can be large or run the other way; cell line not stated here.
Potency means the concentration at half of the fitted maximal effect.

The assay is described as follows: qHTS for Agonist of gsp, the Etiologic Mutation Responsible for Fibrous Dysplasia/McCune-Albright Syndrome: qHTS. Further: nearly all actives have a fitted effect of over 60% in size.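 On activation (cAMP increase): phosphodiesterase inhibitor Ro 20-1724 added with compounds to block cAMP breakdown.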 The note with it: gsp mutant cells, cAMP HTRF, 30 min; series mostly up to 76.9 µM. From the text: McCune-Albright syndrome (MAS) is a rare disease caused by somatic mutations in Gsgsp), a widely expressed protein central in signal transduction from G-coupled protein receptors (GPCRs). The disease symptoms are diverse, owing to the fact that the patients are mosaics with varying degrees of tissue involvement. Greater than 90% of the mutations in Gs in MAS occur at the R201 position and are equally divided between R201H and R201C. The R201 residue is central in the intrinsic GTPase activity of Gs and the H and C mutations lead to loss of, or impairment of, the GTPase activity. The intrinsic GTPase activity is necessary to terminate the interaction between Gs and adenylate cyclase, and to terminate the cAMP-mediated signaling of the given GPCR pathway. Thus, these activating mutations lead to ligand-independent activation of GPCR pathways. The tissue phenotype is determined by the role of Gs in the function of a given cell, and excess Gs/cAMP signaling in that cell. For example, pituitary somatotrophs overproduce growth hormone in a growth hormone releasing hormone-independent fashion, and gigantism/acromegaly ensues. Skeletal stem cells in the bone marrow behave as if they are under constant parathyroid hormone stimulation and fail to differentiate into osteoblasts and osteocytes, and proliferate as immature osteogenic cells and lead to the marrow fibrosis of fibrous dysplasia of bone. The goal of this project is to identify molecules with stimulatory activity at gsp mutations that will not only allow for in-depth study of the underlying molecular and cellular pathophysiology, but also serve as compounds from which drugs to treat FD/MAS can be developed NIH Chemical Genomics Center [NCGC] NIH Molecular Libraries Probe Centers Network [MLPCN] MLPCN Grant: IRP-FT-DE-2011-01 Assay Submitter (PI): Michael Collins, NIDCR
1.#Seed 2000 cells/well in 6 ul DMEM 10% FBS, 1% Pen/Strep, 0.5 mg/ml G418 2.#Incubate 16-24 hr at 37C, 5% CO2, 95% humidity 3.#Aspirate leaving 1 ul residual volume 4.#Dispense 5 ul/well DPBS + 1 mM CaCl2, 0.5 mM MgCl2, 0.05% BSA, 0.005% Tween 20 5.#Aspirate leaving 2 ul residual volume 6.#Dispense 23 nl/well compounds in DMSO 7.#Dispense 1 ul/well 300 uM Ro-20174 in DMEM 10% FBS 8.#Incubate 30 min at 37C, 5% CO2, 95% humidity 9.#Dispense 1.5 ul/well HTRF reagent: cAMP-d2 in lysis buffer 10.#Dispense 1.5 ul/well HTRF reagent: anti-cAMP antibody-K in lysis buffer 11.#Incubate 30 min at room temperature 12.#Detect HTRF signal using EnVision plate reader
As for `C[C@@H]1CN([C@@H](C)CO)C(=O)c2cc(Br)cnc2O[C@H]1CN(C)Cc1ccc(-c2ccccc2)cc1`, the Potency result was “inactive”.
The same measure, in the same setting: in the case of `CC1CCCC(C)N1C(=O)COC(=O)c1ccccc1C(=O)c1ccccc1` (stereo not given) it was “inactive”; in that of `CC(C)N=C1CCCC1C(=S)SSC(=S)C1CCCC1=NC(C)C` (stereo not given), “inactive”.
Turning to `O=C(OCC(=O)N1CCCCCC1)c1cccc(Cl)c1Cl`, the Potency result was “inactive”.
On to `COc1ccc(OC)c(NC(=O)C2CCCN2S(=O)(=O)c2ccc3c(c2)CC(C)N3C(C)=O)c1` (stereo not given), for which the Potency entry was “inactive”.
As to `Cc1cccn2c(=O)c3cc(C#N)c(=NC(=O)c4cccnc4)n(CC4CCCO4)c3nc12` (stereo not given), the Potency entry is “inactive”.
Regarding `O=C1[C@H]2[C@@H](c3ccc(C(F)(F)F)cc3)N[C@]3(CCCN(Cc4ccc(Cl)cc4)C3=O)[C@H]2C(=O)N1Cc1ccccc1`, the Potency entry is “inactive”.
On the same count and under the same terms, for `C[C@H]1Cn2cnc(C(=O)N[C@@H](Cc3c[nH]c4ccccc34)C(=O)OC(C)(C)C)c2C(=O)N1` the value was “inactive”; for `CC1(C)CC(=O)C=C(c2ccc(COC(=O)c3cc(F)cc(F)c3)cc2)C1=O`, “inactive”; for `CC1(c2cccc(Br)c2)NC(=O)N(CC(=O)NCCC2=CCCCC2)C1=O` (stereo not given), “inactive”.
In the case of `CCOc1ncccc1C(=O)Nc1ccc(S(=O)(=O)Nc2nc(C)cc(C)n2)cc1`, the Potency was 10 µM (active).
`C[C@H]1NS(=O)(=O)c2cc(Cl)ccc2O[C@@H]1c1ccccc1`: the Potency entry was “inactive”.
In the case of `CC1CN(C(=O)c2cccc(NS(=O)(=O)c3ccc(Br)cc3)c2)CC(C)O1` (stereo not given), the Potency result is “inactive”.
Consider `C=CCn1nc(C(=O)OCC)cc1-c1sc(NC(=O)c2ccccc2)nc1C`, for which the Potency entry was “inactive”.
Still for that read-out and setting: for `COc1ccc(S(=O)(=O)N2CCC(C(=O)NCCC(=O)Nc3ccccc3OC)CC2)cc1` the value was “inactive”.
On the same count and under the same terms, for `CC(=O)Nn1cc2c(=O)n(C)c(=O)n(C)c2c1` the value was 7.94 µM (active).
Same read-out and setting: in the case of `COc1ccc(S(=O)(=O)N2CCN(CC(=O)N3CCNC3=O)CC2)cc1OC` it was “inactive”.
For `COC(=O)c1ccccc1NC(=S)NC(=O)c1ccccc1F`, the Potency result is “inactive”.
Same read-out and setting: in the case of `COC(=O)C(C)Sc1ccc2nnc(-c3cccc(F)c3)n2n1` (stereo not given) it was 10 µM (active); in that of `COc1ccc(NC(=O)CCCOc2ccc(C(C)=O)cc2)cc1S(=O)(=O)N1CCCCC1`, “inactive”; in that of `CCCCCC(=O)N1C[C@H](O)[C@@H](n2cc(COC(=O)c3ccccc3)nn2)C[C@@H]1c1ccc(C)cc1`, “inactive”.
Still for that read-out and setting: in the case of `COCOCCn1cc(CN2CCS(=O)(=O)N(Cc3ccc(-c4ccccc4)cc3)C(CC(C)C)C2=O)nn1` (stereo not given) it was “inactive”.
Regarding `COc1cc(C)c(CN2CCN(C(=O)CCC(=O)c3ccc(C)s3)CC2)cc1OC`, the Potency result was “inactive”.
On the same count and under the same terms, for `CCN(CC)C(=O)C1=C(C)N(Cc2ccc(F)cc2)C(=O)C(CC(=O)NCc2cccc3ccccc23)C1` (stereo not given) the value was “inactive”.
Still for that read-out and setting: in the case of `CCCCCCN1C[C@H](O)[C@@H](n2cc(C3CC3)nn2)C[C@@H]1c1ccc(Cl)cc1` it was “inactive”; in that of `Cc1cc(C)nc(N/N=C/c2ccc([N+](=O)[O-])o2)n1`, “inactive”; in that of `COCCCn1c(C(=O)NC2CCCCC2)cc2c(=O)n3cccc(C)c3nc21`, “inactive”.
For `CNc1nc(-c2ccccc2)cc(-c2ccccc2)n1`, the Potency result was “inactive”.
Regarding `Cc1ccc(S(=O)(=O)N2C[C@]3(O)C[C@@H]4C(=O)N(c5ccccc5)C(=O)[C@@H]4C[C@]3(OC(=O)NC3CC3)C2)cc1`, the Potency entry is “inactive”.
With `O=C(Cc1ccc([N+](=O)[O-])cc1)NCCS(=O)(=O)N1CCN(c2ccccc2)CC1`, the Potency result was “inactive”.
For the compound `COc1cc2c(cc1OC)C1C(=O)c3cc(OS(C)(=O)=O)c(OC)cc3C1N(C)C2=O` (stereo not given), the Potency entry is “inactive”.
The same measure, in the same setting: for `c1ccc(Cn2nnc3c(NCC4CC4)ncnc32)cc1` the value was “inactive”; for `O=Cc1cn(CCOc2ccc(F)cc2)c2ccccc12`, “inactive”.
Still for that read-out and setting: in the case of `CCn1c(SCC(=O)NCC2CCCO2)nc2ccccc21` (stereo not given) it was “inactive”; in that of `CCCCN(C(C)=O)c1ccc2c(c1)C1CC2CCN1Cc1ccccc1` (stereo not given), “inactive”.
Consider `C=CCn1c2ccccc2c2nnc(SCc3[nH]c(=O)[nH]c3C(=O)CCCCC(=O)OCC)nc21`, for which the Potency was 2 µM (active).
As for `O=C(NN=Cc1ccc2c(c1)CCC2)c1ccccc1O`, the Potency result was “inactive”.
For the compound `CCOC(=O)C=Cc1ccc(C(=O)OCC)[nH]1`, the Potency entry was “inactive”.
Regarding `CCCc1ccc(S(=O)(=O)N2CCN(C(=O)c3cc(C)on3)CC2)cc1`, the Potency result is “inactive”.
On to `COc1cc2ccc(C(C)=O)c(O)c2cc1OC`, for which the Potency result was “inactive”.
`CCN(CC)C(=O)C1=C(C)N(Cc2ccc(C(C)(C)C)cc2)C(=O)C(CC(=O)NCc2cccc3ccccc23)C1` (stereo not given): the Potency entry is “inactive”.
On the same count and under the same terms, in the case of `O=C(COC(=O)CCc1c[nH]c2ccccc12)Nc1cccc(Cl)c1` it was “inactive”.
For the compound `N#CCCC(C#N)(c1cccnc1)N1CCOCC1` (stereo not given), the Potency entry was “inactive”.
With `C=CCn1c(SCC(=O)CC(=O)OCC)nc2cc(C(=O)N3CCC(C(N)=O)CC3)ccc2c1=O`, the activation (cAMP increase) is 4.18% [at 15.4 µM].
Regarding `CCc1ccccc1NC(=O)CN1CCN(C(=O)c2cc(C3CC3)nn2-c2ccccc2)CC1`, the Potency entry is “inactive”.
Same read-out and setting: for `Cc1ccc([C@H]2N[C@]3(CCCN(Cc4ccccc4)C3=O)[C@H]3C(=O)N(Cc4ccccc4)C(=O)[C@@H]23)cc1` the value was “inactive”; for `Cc1ccc(NC(=O)COC(=O)CN2CCSC2=O)cc1F`, “inactive”.
With `COc1ccc(Cl)cc1NC(=O)CN(C)C(=O)c1cn(-c2ccccc2)nc1-c1cccs1`, the Potency result is “inactive”.
For `COc1ccc(C(=O)Nc2cccc(NC(=O)c3ccc(OC)cc3OC)n2)c(OC)c1`, the Potency is 15.8 µM (active).
The same measure, in the same setting: in the case of `CN(C(=O)COc1nnc(-c2cccs2)c(-c2cccs2)n1)c1ccccc1` it was “inactive”.
With `O=C(NCCN1CCOCC1)C1CCN(S(=O)(=O)c2ccccc2)CC1`, the Potency entry is “inactive”.
The same measure, in the same setting: for `CCc1noc(C)c1C(=O)OCC(=O)c1ccc(NC(=O)CC(C)C)cc1` the value was “inactive”.
Consider `Cn1c(=O)c2c(ncn2CC(=O)N/N=C/c2cn[nH]c2-c2ccc(F)cc2)n(C)c1=O`, for which the activation (cAMP increase) was 54.2% [at 15.4 µM].
Regarding `CCCc1nc(SCC(=O)N2CCCC2)c2c(=O)n(C)c(=O)n(C)c2n1`, the Potency entry is “inactive”.
Still for that read-out and setting: for `CC1=C(C(=O)N2CCOCC2)CC(CC(=O)NCC2CCCCC2)C(=O)N1Cc1ccc(F)cc1` (stereo not given) the value was “inactive”; for `O=C1CCC(=O)N1CCC(=O)N(C(=O)NC1CCCCC1)C1CCCCC1`, “inactive”.
As to `Cc1ccc(-c2ccc(CN3C(C)C(=O)N(Cc4cn(CCC5OCCCO5)nn4)CCS3(=O)=O)cc2)cc1` (stereo not given), the Potency entry was “inactive”.
For `COC(=O)C[C@H]1C[C@@H]2c3cc(N(C)C)ccc3O[C@@H]2[C@H](CO)O1`, the Potency entry was “inactive”.
Consider `CCOC(=O)c1c(C)[nH]c(C)c1C(=O)COC(=O)/C=C/c1cccc([N+](=O)[O-])c1`, for which the Potency entry is “inactive”.
Same read-out and setting: for `COc1cccc(-n2cc(C(=O)O)c3ccccc3c2=O)c1` the value was “inactive”.
